# Results from the supplement of paper PMC4466140.
# Columns and labels:
# Test in all cases: SPOT peptide array binding signal intensity (averaged, normalized) (arbitrary units (background-subtracted, floor 0; scale differs between SH3 domains)); higher = stronger binding of the SH3 domain to the peptide
# AgAbp1 = target: AgAbp1
# Summary of the method: (§1)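 Four yeast species supplied the SH3 domains, which were expressed as GST fusions in E. coli BL21(DE3) and purified on glutathione Sepharose. Incubation with cellulose membranes carrying synthetic 15-mer peptides, cysteines exchanged for serines, ran overnight at 4°C at 10 μg/ml in TBS-based blocking buffer. Binding signal is reported as normalized, background-subtracted spot intensity averaged over replicates, in arbitrary units not shared between domains.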
# AgBbc1 = target: AgBbc1
# Summary of the method: as §1
# AgBem1-D1 = target: AgBem1-D1
# Summary of the method: as §1
# AgBzz1-D1 = target: AgBzz1-D1
# Summary of the method: as §1
# AgBzz1-D2 = target: AgBzz1-D2
# Summary of the method: as §1
# AgCyk3 = target: AgCyk3
# Summary of the method: as §1
# AgFus1 = target: AgFus1
# Summary of the method: as §1
# AgHof1 = target: AgHof1
# Summary of the method: as §1
# AgHse1 = target: AgHse1
# Summary of the method: as §1
# AgLsb1 = target: AgLsb1
# Summary of the method: as §1
# AgLsb4 = target: AgLsb4
# Summary of the method: as §1
# AgMyo5 = target: AgMyo5
# Summary of the method: as §1
# AgNbp2 = target: AgNbp2
# Summary of the method: as §1
# AgRvs167 = target: AgRvs167
# Summary of the method: as §1
# AgSho1 = target: AgSho1
# Summary of the method: as §1
# AgSla1-D1-D2 = target: AgSla1-D1-D2
# Summary of the method: as §1
# AgSla1-D3 = target: AgSla1-D3
# Summary of the method: as §1
# CaAbp1-D1 = target: CaAbp1-D1
# Summary of the method: as §1
# CaAbp1-D2 = target: CaAbp1-D2
# Summary of the method: as §1
# CaBbc1 = target: CaBbc1
# Summary of the method: as §1
# CaBem1-D1 = target: CaBem1-D1
# Summary of the method: as §1
# CaBzz1-D1 = target: CaBzz1-D1
# Summary of the method: as §1
# CaBzz1-D2 = target: CaBzz1-D2
# Summary of the method: as §1
# CaCyk3 = target: CaCyk3
# Summary of the method: as §1
# CaFus1 = target: CaFus1
# Summary of the method: as §1
# CaHof1 = target: CaHof1
# Summary of the method: as §1
# CaHse1 = target: CaHse1
# Summary of the method: as §1
# CaLsb1 = target: CaLsb1
# Summary of the method: as §1
# CaLsb4 = target: CaLsb4
# Summary of the method: as §1
# CaMyo5 = target: CaMyo5
# Summary of the method: as §1
# CaNbp2 = target: CaNbp2
# Summary of the method: as §1
# CaRvs167 = target: CaRvs167
# Summary of the method: as §1
# CaRvs167-3 = target: CaRvs167-3
# Summary of the method: as §1
# CaSho1 = target: CaSho1
# Summary of the method: as §1
# CaSla1-D1-D2 = target: CaSla1-D1-D2
# Summary of the method: as §1
# CaSla1-D3 = target: CaSla1-D3
# Summary of the method: as §1
# ScAbp1 = target: ScAbp1
# Summary of the method: as §1
# ScBbc1 = target: ScBbc1
# Summary of the method: as §1
# ScBem1-D1 = target: ScBem1-D1
# Summary of the method: as §1
# ScBzz1-D1 = target: ScBzz1-D1
# Summary of the method: as §1
# ScBzz1-D2 = target: ScBzz1-D2
# Summary of the method: as §1
# ScCyk3 = target: ScCyk3
# Summary of the method: as §1
# ScFus1 = target: ScFus1
# Summary of the method: as §1
# ScHof1 = target: ScHof1
# Summary of the method: as §1
# ScHse1 = target: ScHse1
# Summary of the method: as §1
# ScLsb1 = target: ScLsb1
# Summary of the method: as §1
# ScLsb2 = target: ScLsb2
# Summary of the method: as §1
# ScLsb3 = target: ScLsb3
# Summary of the method: as §1
# ScLsb4 = target: ScLsb4
# Summary of the method: as §1
# ScMyo3 = target: ScMyo3
# Summary of the method: as §1
# ScMyo5 = target: ScMyo5
# Summary of the method: as §1
# ScNbp2 = target: ScNbp2
# Summary of the method: as §1
# ScPex13 = target: ScPex13
# Summary of the method: as §1
# ScRvs167 = target: ScRvs167
# Summary of the method: as §1
# ScSho1 = target: ScSho1
# Summary of the method: as §1
# ScSla1-D1-D2 = target: ScSla1-D1-D2
# Summary of the method: as §1
# ScSla1-D3 = target: ScSla1-D3
# Summary of the method: as §1
# SpAbp1-D1 = target: SpAbp1-D1
# Summary of the method: as §1
# SpBbc1 = target: SpBbc1
# Summary of the method: as §1
# SpBzz1-D1 = target: SpBzz1-D1
# Summary of the method: as §1
# SpBzz1-D2 = target: SpBzz1-D2
# Summary of the method: as §1
# SpCyk3 = target: SpCyk3
# Summary of the method: as §1
# SpHof1 = target: SpHof1
# Summary of the method: as §1
# SpHof1-2 = target: SpHof1-2
# Summary of the method: as §1
# SpHof1-3 = target: SpHof1-3
# Summary of the method: as §1
# SpHse1 = target: SpHse1
# Summary of the method: as §1
# SpLsb1 = target: SpLsb1
# Summary of the method: as §1
# SpLsb4 = target: SpLsb4
# Summary of the method: as §1
# SpMyo1 = target: SpMyo1
# Summary of the method: as §1
# SpNbp2 = target: SpNbp2
# Summary of the method: as §1
# SpPex13 = target: SpPex13
# Summary of the method: as §1
# SpRvs167 = target: SpRvs167
# Summary of the method: as §1
# SpSla1-D1-D2 = target: SpSla1-D1-D2
# Summary of the method: as §1
# SpSla1-D3 = target: SpSla1-D3
# Summary of the method: as §1
binder,measurement,setting,value
RNNRPVPPPPPMRTT,SPOT peptide array binding signal intensity,AgAbp1,9
same,SPOT peptide array binding signal intensity,AgBbc1,519
same,SPOT peptide array binding signal intensity,AgBem1-D1,129
same,SPOT peptide array binding signal intensity,AgBzz1-D1,232
same,SPOT peptide array binding signal intensity,AgBzz1-D2,117
same,SPOT peptide array binding signal intensity,AgCyk3,15
same,SPOT peptide array binding signal intensity,AgFus1,11
same,SPOT peptide array binding signal intensity,AgHof1,95.5
same,SPOT peptide array binding signal intensity,AgHse1,23
same,SPOT peptide array binding signal intensity,AgLsb1,27
same,SPOT peptide array binding signal intensity,AgLsb4,131
same,SPOT peptide array binding signal intensity,AgMyo5,72.2
same,SPOT peptide array binding signal intensity,AgNbp2,59.5
same,SPOT peptide array binding signal intensity,AgRvs167,76.8
same,SPOT peptide array binding signal intensity,AgSho1,5
same,SPOT peptide array binding signal intensity,AgSla1-D1-D2,6
same,SPOT peptide array binding signal intensity,AgSla1-D3,21.5
same,SPOT peptide array binding signal intensity,CaAbp1-D1,53.5
same,SPOT peptide array binding signal intensity,CaAbp1-D2,11
same,SPOT peptide array binding signal intensity,CaBbc1,724
same,SPOT peptide array binding signal intensity,CaBem1-D1,108
same,SPOT peptide array binding signal intensity,CaBzz1-D1,5240
same,SPOT peptide array binding signal intensity,CaBzz1-D2,1310
same,SPOT peptide array binding signal intensity,CaCyk3,247
same,SPOT peptide array binding signal intensity,CaFus1,69
same,SPOT peptide array binding signal intensity,CaHof1,9.5
same,SPOT peptide array binding signal intensity,CaHse1,3
same,SPOT peptide array binding signal intensity,CaLsb1,2
same,SPOT peptide array binding signal intensity,CaLsb4,541
same,SPOT peptide array binding signal intensity,CaMyo5,34
same,SPOT peptide array binding signal intensity,CaNbp2,312
same,SPOT peptide array binding signal intensity,CaRvs167,392
same,SPOT peptide array binding signal intensity,CaRvs167-3,1
same,SPOT peptide array binding signal intensity,CaSho1,17
same,SPOT peptide array binding signal intensity,CaSla1-D1-D2,1140
same,SPOT peptide array binding signal intensity,CaSla1-D3,187
same,SPOT peptide array binding signal intensity,ScAbp1,10.5
same,SPOT peptide array binding signal intensity,ScBbc1,58
same,SPOT peptide array binding signal intensity,ScBem1-D1,4
same,SPOT peptide array binding signal intensity,ScBzz1-D1,453
same,SPOT peptide array binding signal intensity,ScBzz1-D2,113
same,SPOT peptide array binding signal intensity,ScCyk3,2.5
same,SPOT peptide array binding signal intensity,ScFus1,2.5
same,SPOT peptide array binding signal intensity,ScHof1,21
same,SPOT peptide array binding signal intensity,ScHse1,49.5
same,SPOT peptide array binding signal intensity,ScLsb1,27
same,SPOT peptide array binding signal intensity,ScLsb2,13.5
same,SPOT peptide array binding signal intensity,ScLsb3,1090
same,SPOT peptide array binding signal intensity,ScLsb4,500
same,SPOT peptide array binding signal intensity,ScMyo3,425
same,SPOT peptide array binding signal intensity,ScMyo5,156
same,SPOT peptide array binding signal intensity,ScNbp2,622
same,SPOT peptide array binding signal intensity,ScPex13,1210
same,SPOT peptide array binding signal intensity,ScRvs167,2320
same,SPOT peptide array binding signal intensity,ScSho1,99
same,SPOT peptide array binding signal intensity,ScSla1-D1-D2,1300
same,SPOT peptide array binding signal intensity,ScSla1-D3,56.5
same,SPOT peptide array binding signal intensity,SpAbp1-D1,15.5
same,SPOT peptide array binding signal intensity,SpBbc1,41
same,SPOT peptide array binding signal intensity,SpBzz1-D1,2280
LKHGWKPLRPIKLIS,SPOT peptide array binding signal intensity,CaNbp2,252
same,SPOT peptide array binding signal intensity,CaRvs167,14.8
same,SPOT peptide array binding signal intensity,CaRvs167-3,24.8
same,SPOT peptide array binding signal intensity,CaSho1,201
same,SPOT peptide array binding signal intensity,CaSla1-D1-D2,27.5
same,SPOT peptide array binding signal intensity,CaSla1-D3,10
same,SPOT peptide array binding signal intensity,ScAbp1,296
same,SPOT peptide array binding signal intensity,ScBbc1,9.75
same,SPOT peptide array binding signal intensity,ScBem1-D1,9
same,SPOT peptide array binding signal intensity,ScBzz1-D1,6.5
same,SPOT peptide array binding signal intensity,ScBzz1-D2,20
same,SPOT peptide array binding signal intensity,ScCyk3,10
same,SPOT peptide array binding signal intensity,ScFus1,50
same,SPOT peptide array binding signal intensity,ScHof1,≤ 0
same,SPOT peptide array binding signal intensity,ScHse1,478
same,SPOT peptide array binding signal intensity,ScLsb1,16.5
same,SPOT peptide array binding signal intensity,ScLsb2,≤ 0
same,SPOT peptide array binding signal intensity,ScLsb3,527
same,SPOT peptide array binding signal intensity,ScLsb4,4
same,SPOT peptide array binding signal intensity,ScMyo3,≤ 0
same,SPOT peptide array binding signal intensity,ScMyo5,≤ 0
same,SPOT peptide array binding signal intensity,ScNbp2,550
same,SPOT peptide array binding signal intensity,ScPex13,37.5
same,SPOT peptide array binding signal intensity,ScRvs167,≤ 0
same,SPOT peptide array binding signal intensity,ScSho1,1040
same,SPOT peptide array binding signal intensity,ScSla1-D1-D2,50
same,SPOT peptide array binding signal intensity,ScSla1-D3,6.5
same,SPOT peptide array binding signal intensity,SpAbp1-D1,166
same,SPOT peptide array binding signal intensity,SpBbc1,0.75
same,SPOT peptide array binding signal intensity,SpBzz1-D1,362
same,SPOT peptide array binding signal intensity,SpBzz1-D2,0.5
same,SPOT peptide array binding signal intensity,SpCyk3,≤ 0
same,SPOT peptide array binding signal intensity,SpHof1,93
same,SPOT peptide array binding signal intensity,SpHof1-2,18.8
same,SPOT peptide array binding signal intensity,SpHof1-3,445
same,SPOT peptide array binding signal intensity,SpHse1,294
same,SPOT peptide array binding signal intensity,SpLsb1,≤ 0
same,SPOT peptide array binding signal intensity,SpLsb4,161
same,SPOT peptide array binding signal intensity,SpMyo1,≤ 0
same,SPOT peptide array binding signal intensity,SpNbp2,246
same,SPOT peptide array binding signal intensity,SpPex13,8
same,SPOT peptide array binding signal intensity,SpRvs167,7.5
same,SPOT peptide array binding signal intensity,SpSla1-D1-D2,≤ 0
same,SPOT peptide array binding signal intensity,SpSla1-D3,≤ 0
